According to PubChem BioAssay AID1159580 (chemical genetic matrix, 2015):
Values joined by “and” are separate entries in the source; they are usually repeats but may differ in a detail not shown here. Identical values can stand only once. In all, about 5,500 compounds went through this assay and about 2,000 (36%) were called active. Not shown: some 18% with an inconclusive outcome. Cut-off read from the data, not from the text of the source: active = normalized growth mostly below about 0.91 (no sharp cut-off); inconclusive = no clear call, values can overlap the other calls; inactive = mostly above about 0.92. This is one part of the list.

Assay: chemical genetic growth profiling, strain panel (AID 1159580);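 note: tested at 20 µM; growth read once vehicle control cultures reached saturation at 30 °C; 1 = growth at the plate median or of vehicle wells; lower values mean less growth of the strain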
Settings: S. cerevisiae deletion strains, growth OD

Measured: normalized growth

NC[C@H]1O[C@H](OC2[C@@H](N)C[C@@H](N)[C@H](O[C@H]3O[C@H](CO)[C@@H](O)[C@H](N)[C@H]3O)[C@H]2O)[C@H](O)[C@@H](O)[C@@H]1O (some centres undefined)
inactive: locus YAL013W, strain DEP1, active compounds read low 0.997 | locus YAL021C, strain ccr4, active compounds read low 0.993 | locus YAL026C, strain drs2, active compounds read low 0.998 | locus YAL030W, strain snc1, active compounds read low 1 | locus YBL061C, strain skt5, active compounds read low 1.01 | locus YBR009C, strain hhf1, active compounds read low 1.01 | locus YBR021W, strain FUR4, active compounds read low 0.97 | locus YBR023C, strain chs3, active compounds read low 0.983 | locus YBR171W, strain sec66, active compounds read low 0.989 | locus YBR229C, strain ROT2, active compounds read low 0.988 | locus YBR231C, strain swc5, active compounds read low 0.998 | locus YBR279W, strain paf1, active compounds read low 1.01 | locus YCL011C, strain gbp2, active compounds read low 0.999 | locus YCL016C, strain dcc1, active compounds read low 0.985 | locus YCL029C, strain bik1, active compounds read low 0.985 | locus YCL061C, strain MRC1, active compounds read low 0.99 | locus YCL069W, strain vba3, active compounds read low 0.998 | locus YCR088W, strain abp1, active compounds read low 0.994 | locus YDL005C, strain med2, active compounds read low 0.994 | locus YDL035C, strain GPR1, active compounds read low 1.02 | locus YDL040C, strain nat1, active compounds read low 1 | locus YDL074C, strain BRE1, active compounds read low 0.991 | locus YDL101C, strain DUN1, active compounds read low 0.986 | locus YDL134C, strain PPH21, active compounds read low 1.01 | locus YDL185W, strain tfp1, active compounds read low 0.997 | locus YDL192W, strain arf1, active compounds read low 0.98 | locus YDR001C, strain nth1, active compounds read low 0.995 | locus YDR069C, strain doa4, active compounds read low 1 | locus YDR101C, strain arx1, active compounds read low 0.99 | locus YDR137W, strain rgp1, active compounds read low 0.997 | locus YDR150W, strain NUM1, active compounds read low 1 | locus YDR159W, strain sac3, active compounds read low 1 | locus YDR162C, strain NBP2, active compounds read low 1 | locus YDR195W, strain ref2 0.961 | locus YDR297W, strain sur2, active compounds read low 0.998 | locus YDR318W, strain mcm21, active compounds read low 0.978 | locus YDR334W, strain swr1, active compounds read low 0.988 | locus YDR335W, strain msn5, active compounds read low 1 | locus YDR388W, active compounds read low 0.993 | locus YDR392W, strain spt3, active compounds read low 0.935 | locus YDR502C, strain sam2, active compounds read low 1.01 | locus YEL003W, strain gim4, active compounds read low 1.01 | locus YEL037C, strain rad23, active compounds read low 1.01 | locus YEL061C, strain CIN8 (second series), active compounds read low 0.999 | locus YEL061C, strain CIN8, active compounds read low 0.997 | locus YER015W, strain faa2, active compounds read low 0.978 | locus YER016W, strain bim1, active compounds read low 1.01 | locus YER110C, active compounds read low 0.97 | locus YER111C, strain swi4, active compounds read low 0.994 | locus YER155C, strain BEM2 (second series), active compounds read low 0.993 | locus YER155C, strain BEM2, active compounds read low 0.993 | locus YER167W, strain BCK2, active compounds read low 0.989 | locus YFR010W, strain ubp6, active compounds read low 1 | locus YGL078C, strain dbp3, active compounds read low 0.973 | locus YGL086W, strain mad1, active compounds read low 1 | locus YGL167C, strain pmr1, active compounds read low 1.01 | locus YGL173C, strain kem1, active compounds read low 0.996 | locus YGL227W, strain vid30, active compounds read low 0.991 | locus YGL240W, strain doc1, active compounds read low 0.99 | locus YGL248W, strain PDE1, active compounds read low 0.984 | locus YGL253W, strain hxk2, active compounds read low 1.01 | locus YGR135W, strain pre9, active compounds read low 0.943 | locus YGR252W, strain gcn5, active compounds read low 0.967 | locus YHR013C, strain ard1, active compounds read low 0.982 | locus YHR027C, strain rpn1, active compounds read low 1 | locus YHR030C, strain SLT2, active compounds read low 0.991 | locus YHR079C, strain IRE1 (second series), active compounds read low 0.982 | locus YHR079C, strain IRE1, active compounds read low 0.993 | locus YHR094C, strain hxt1, active compounds read low 0.975 | locus YHR129C, strain ARP1, active compounds read low 0.994 | locus YHR142W, strain chs7, active compounds read low 0.998 | locus YHR200W, strain rpn10, active compounds read low 0.993 | locus YIL066C, strain RNR3, active compounds read low 0.994 | locus YIL073C, strain SPO22, active compounds read low 0.954 | locus YIL125W, strain kgd1, active compounds read low 0.987 | locus YIR030C, strain dcg1, active compounds read low 0.99 | locus YJL092W, strain hpr5, active compounds read low 1 | locus YJL095W, strain BCK1 (second series), active compounds read low 0.997 | locus YJL095W, strain BCK1, active compounds read low 0.99 and 1.01 | locus YJL115W, strain asf1, active compounds read low 0.997 | locus YJL129C, strain trk1, active compounds read low 0.991 | locus YJL134W, strain LCB3, active compounds read low 0.996 | locus YJL154C, strain vps35, active compounds read low 0.992 | locus YJL164C, strain tpk1, active compounds read low 0.991 | locus YJL166W, strain qcr8, active compounds read low 0.99 | locus YJL168C, strain set2, active compounds read low 0.978 | locus YJL187C, strain SWE1 (second series), active compounds read low 0.984 | locus YJL187C, strain SWE1, active compounds read low 0.997 | locus YJR043C, strain POL32, active compounds read low 1.03
